# Data published in the supplement of paper PMC8728848.
# Many of the other results were omitted from the sample, so the strongest signals are more common in it than they were.
# What was measured:
# Assay in all cases: glycan array binding signal (z-score within array); higher = stronger binding
# Conditions in all cases: glycan notation: IUPAC condensed, linker removed
# [1] = molecular target: Fuc(a1-2)Gal(b1-3)GlcNAc
# In short: (§1)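 Arrays were curated from the Consortium for Functional Glycomics database, 3228 in total, and kept only where the protein sequence was available. Binding is expressed as a within-array Z-score. This score was averaged across arrays of the same protein sequence at different concentrations or buffers and across linkers, and negative values can be read as non-binding.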
# [2] = molecular target: Fuc(a1-2)Gal(b1-3)GlcNAc(b1-2)Man(a1-3)[Fuc(a1-2)Gal(b1-3)GlcNAc(b1-2)Man(a1-6)]Man(b1-4)GlcNAc(b1-4)GlcNAc
# In short: as §1
# [3] = molecular target: Fuc(a1-2)Gal(b1-3)[Fuc(a1-4)]GlcNAc(b1-3)[Gal(b1-4)GlcNAc(b1-6)]Gal(b1-4)Glc
# In short: as §1
# [4] = molecular target: Fuc(a1-2)Gal(b1-4)GlcNAc(b1-3)GalNAc
# In short: as §1
# [5] = molecular target: Fuc(a1-2)[Gal(a1-3)]Gal(b1-4)[Fuc(a1-3)]GlcNAc(b1-3)GalNAc
# In short: as §1
# [6] = molecular target: Fuc(a1-3)[Gal(b1-4)]GlcNAc6S
# In short: as §1
# [7] = molecular target: Gal(a1-3)Gal
# In short: as §1
# [8] = molecular target: Gal(a1-3)Gal(b1-3)GlcNAc(b1-2)Man(a1-3)[Gal(a1-3)Gal(b1-3)GlcNAc(b1-2)Man(a1-6)]Man(b1-4)GlcNAc(b1-4)GlcNAc
# In short: as §1
# [9] = molecular target: Gal(a1-4)Gal(b1-3)GlcNAc(b1-2)Man(a1-3)[Gal(a1-4)Gal(b1-3)GlcNAc(b1-2)Man(a1-6)]Man(b1-4)GlcNAc(b1-4)GlcNAc
# In short: as §1
# [10] = molecular target: Gal(b1-3)GlcNAc(a1-3)Gal(b1-4)GlcNAc
# In short: as §1
# [11] = molecular target: Gal(b1-3)GlcNAc(b1-2)Man(a1-3)[Gal(b1-3)GlcNAc(b1-2)Man(a1-6)]Man(b1-4)GlcNAc(b1-4)[Fuc(a1-6)]GlcNAc
# In short: as §1
# [12] = molecular target: Gal(b1-3)GlcNAc(b1-3)Gal(b1-4)GlcNAc(b1-3)Gal(b1-4)GlcNAc(b1-2)[Gal(b1-3)GlcNAc(b1-3)Gal(b1-4)GlcNAc(b1-3)Gal(b1-4)GlcNAc(b1-6)]Man(a1-6)[Gal(b1-3)GlcNAc(b1-3)Gal(b1-4)GlcNAc(b1-3)Gal(b1-4)GlcNAc(b1-2)Man(a1-3)]Man(b1-4)GlcNAc(b1-4)[Fuc(a1-6)]GlcNAc
# In short: as §1
# [13] = molecular target: Gal(b1-3)GlcNAc(b1-6)GalNAc
# In short: as §1
# [14] = molecular target: Gal(b1-3)[Neu5Ac(a2-6)]GalNAc
# In short: as §1
# [15] = molecular target: Gal(b1-4)GlcNAc(b1-2)[Gal(b1-4)GlcNAc(b1-6)]Man(a1-6)[GlcNAc(b1-4)][Gal(b1-4)GlcNAc(b1-2)Man(a1-3)]Man(b1-4)GlcNAc(b1-4)GlcNAc
# In short: as §1
# [16] = molecular target: Gal(b1-4)GlcNAc(b1-3)Gal(b1-4)GlcNAc(b1-3)Gal(b1-4)GlcNAc
# In short: as §1
# [17] = molecular target: Gal(b1-4)GlcNAc(b1-3)Gal(b1-4)GlcNAc(b1-3)Gal(b1-4)GlcNAc(b1-2)Man(a1-3)[Gal(b1-4)GlcNAc(b1-3)Gal(b1-4)GlcNAc(b1-3)Gal(b1-4)GlcNAc(b1-2)Man(a1-6)]Man(b1-4)GlcNAc(b1-4)GlcNAc
# In short: as §1
# [18] = molecular target: Gal(b1-4)GlcNAc(b1-3)Gal(b1-4)GlcNAc(b1-3)Gal(b1-4)GlcNAc(b1-2)Man(a1-3)[Gal(b1-4)GlcNAc(b1-3)Gal(b1-4)GlcNAc(b1-3)Gal(b1-4)GlcNAc(b1-2)Man(a1-6)]Man(b1-4)GlcNAc(b1-4)[Fuc(a1-6)]GlcNAc
# In short: as §1
# [19] = molecular target: Gal(b1-4)GlcNAc(b1-3)Gal(b1-4)GlcNAc(b1-3)Gal(b1-4)GlcNAc(b1-3)Gal(b1-4)GlcNAc(b1-2)Man(a1-3)[Gal(b1-4)GlcNAc(b1-3)Gal(b1-4)GlcNAc(b1-3)Gal(b1-4)GlcNAc(b1-3)Gal(b1-4)GlcNAc(b1-2)Man(a1-6)]Man(b1-4)GlcNAc(b1-4)GlcNAc
# In short: as §1
# [20] = molecular target: Gal(b1-4)GlcNAc(b1-3)Gal(b1-4)GlcNAc(b1-3)Gal(b1-4)GlcNAc(b1-3)Gal(b1-4)GlcNAc(b1-3)Gal(b1-4)GlcNAc(b1-2)Man(a1-3)[Gal(b1-4)GlcNAc(b1-3)Gal(b1-4)GlcNAc(b1-3)Gal(b1-4)GlcNAc(b1-3)Gal(b1-4)GlcNAc(b1-3)Gal(b1-4)GlcNAc(b1-2)Man(a1-6)]Man(b1-4)GlcNAc(b1-4)[Fuc(a1-6)]GlcNAc
# In short: as §1
# [21] = molecular target: Gal3S(b1-3)[Fuc(a1-4)]GlcNAc
# In short: as §1
# [22] = molecular target: GlcA(b1-3)Gal
# In short: as §1
# [23] = molecular target: GlcNAc(a1-4)Gal(b1-4)GlcNAc
# In short: as §1
# [24] = molecular target: GlcNAc(b1-3)Gal(b1-4)GlcNAc(b1-3)Gal(b1-4)GlcNAc(b1-3)Gal(b1-4)GlcNAc(b1-3)Gal(b1-4)GlcNAc(b1-2)Man(a1-3)[GlcNAc(b1-3)Gal(b1-4)GlcNAc(b1-3)Gal(b1-4)GlcNAc(b1-3)Gal(b1-4)GlcNAc(b1-3)Gal(b1-4)GlcNAc(b1-2)Man(a1-6)]Man(b1-4)GlcNAc(b1-4)GlcNAc
# In short: as §1
# [25] = molecular target: Kdn(a2-3)Gal(b1-3)GalNAc
# In short: as §1
# [26] = molecular target: Man(a1-2)Man(a1-3)[Man(a1-6)]Man(a1-6)[Man(a1-2)Man(a1-3)]Man(b1-4)GlcNAc(b1-4)GlcNAc
# In short: as §1
# [27] = molecular target: Man(a1-3)[Man(a1-6)]Man(a1-6)[Man(a1-3)]Man(b1-4)GlcNAc(b1-4)GlcNAc
# In short: as §1
# [28] = molecular target: Neu5Ac(a2-3)Gal(b1-3)[Neu5Ac(a2-6)]GalNAc
# In short: as §1
# [29] = molecular target: Neu5Ac(a2-3)Gal(b1-4)GlcNAc(b1-2)Man(a1-3)[Neu5Ac(a2-6)Gal(b1-4)GlcNAc(b1-2)Man(a1-6)]Man(b1-4)GlcNAc(b1-4)GlcNAc
# In short: as §1
# [30] = molecular target: Neu5Ac(a2-3)Gal(b1-4)GlcNAc(b1-3)Gal(b1-4)GlcNAc(b1-3)Gal(b1-4)GlcNAc(b1-2)Man(a1-3)[Neu5Ac(a2-3)Gal(b1-4)GlcNAc(b1-3)Gal(b1-4)GlcNAc(b1-3)Gal(b1-4)GlcNAc(b1-2)Man(a1-6)]GalNAc
# In short: as §1
# [31] = molecular target: Neu5Ac(a2-3)Gal(b1-4)[Fuc(a1-3)]GlcNAc6S
# In short: as §1
# [32] = molecular target: Neu5Ac(a2-6)Gal(b1-4)GlcNAc(b1-3)Gal(b1-4)GlcNAc(b1-3)Gal(b1-4)GlcNAc(b1-2)Man(a1-3)[Neu5Ac(a2-6)Gal(b1-4)GlcNAc(b1-3)Gal(b1-4)GlcNAc(b1-3)Gal(b1-4)GlcNAc(b1-2)Man(a1-6)]GalNAc
# In short: as §1
# [33] = molecular target: Neu5Ac(a2-8)Neu5Ac(a2-3)Gal(b1-3)GalNAc(b1-4)[Neu5Ac(a2-8)Neu5Ac(a2-3)]Gal(b1-4)Glc
# In short: as §1
# [34] = molecular target: Neu5Gc(a2-8)Neu5Gc(a2-6)Gal(b1-4)GlcNAc
# In short: as §1
binder,measurement,setting,value
"HA-61200 (Pseudomonas aeruginosa), Q02SP8_PSEAB (protein) MNKCYALVWNVSQGCWNVVSEGSRRRGKPAGAKAAIASVLALLGATALAPAYALPSGGTVVGGSANGEIHLSGGNSLSVNQKVDKLIANWDSFSVAAGERVIFNQPSSSSIALNRVIGTKASDIQGRIDANGQVFLVNPNGVLFGRGAQVNVGGLVASTLDITDAEFNGNSSRYRFTGPSTNGVLNHGGAITAAEGGSIALLGAQVDNRGTVLAQMGGVGLGAGSDLTLNFDGNKLLDIRVDAGVANALASNGGLLKADGGRVLMAARTANALLNTVVNSQGAIEARSLRGKNGRIVLDG",glycan array binding signal (z-score),[1],-1.2
same,glycan array binding signal (z-score),[2],4.52
same,glycan array binding signal (z-score),[3],0.396
same,glycan array binding signal (z-score),[4],-0.278
same,glycan array binding signal (z-score),[5],1.01
same,glycan array binding signal (z-score),[6],1.51
same,glycan array binding signal (z-score),[7],-0.38
same,glycan array binding signal (z-score),[8],5.54
same,glycan array binding signal (z-score),[9],9.66
same,glycan array binding signal (z-score),[10],-0.012
same,glycan array binding signal (z-score),[11],5.22
same,glycan array binding signal (z-score),[12],2.44
same,glycan array binding signal (z-score),[13],0.257
same,glycan array binding signal (z-score),[14],-0.393
same,glycan array binding signal (z-score),[15],0.379
same,glycan array binding signal (z-score),[16],-0.492
same,glycan array binding signal (z-score),[17],3.1
same,glycan array binding signal (z-score),[18],3.46
same,glycan array binding signal (z-score),[19],5.18
same,glycan array binding signal (z-score),[20],2.6
same,glycan array binding signal (z-score),[21],0.232
same,glycan array binding signal (z-score),[22],-0.781
same,glycan array binding signal (z-score),[23],-0.006
same,glycan array binding signal (z-score),[24],0.298
same,glycan array binding signal (z-score),[25],-0.393
same,glycan array binding signal (z-score),[26],-0.706
same,glycan array binding signal (z-score),[27],1.41
same,glycan array binding signal (z-score),[28],-0.092
same,glycan array binding signal (z-score),[29],-0.276
same,glycan array binding signal (z-score),[30],3.75
same,glycan array binding signal (z-score),[31],-0.953
same,glycan array binding signal (z-score),[32],4.49
same,glycan array binding signal (z-score),[33],-0.215
same,glycan array binding signal (z-score),[34],-0.263
